# Source: PubChem BioAssay (National Center for Advancing Translational Sciences (NCATS))
# Luciferase inh – Firefly luciferase inhibition profiling of diverse chemical library using quantitative high-throughput screening; Luciferin 4-monooxygenase (Photinus pyralis), P08659; 76,000 compounds, 2.5% hits; Potency, µM (highest dose often 115 µM), hits mostly inhibitors; purified P. pyralis luciferase, luminescence, biochemical; note: nearly all actives have a fitted effect of over 65% in size
#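 Luminescence read by CCD imaging after purified firefly luciferase (10nM final) was added to substrate buffer holding 10uM D-luciferin and 10uM ATP, pH 7.5, pre-dosed with compound.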
# NPR1 antag – Natriuretic polypeptide receptor (hNpr1) antagonism - Primary qHTS | Atrial natriuretic peptide receptor 1 (Homo sapiens), P16066 | AID 1347048, 2019 | HEK293 hNpr1 GloSensor cGMP, ANP-stimulated luminescence | 76,000 compounds, 1.6% hits | Potency, µM (titrated, usually from 46.3 µM), without a hit: at the highest dose activity change, negative = inhibition, actives largely listed as inhibitors; calls by dose curve; note: nearly all actives have a fitted effect of over 60% in size
#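 Compound pre-incubated 30 min at room temperature on GloSensor-loaded HEK293 cells stably carrying hNpr1 and the pGS-40F cGMP biosensor. Stimulation uses hNppA at 0.1 nM final; luminescence is taken at baseline and 20 min post-agonist.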
# NIH3T3 tox – Cytotoxic Profiling in NIH 3T3 Cell Line of Diverse Libraries Using Quantitative High-Throughput Screening. NIH 3T3 viability, CellTiter-Glo ATP luminescence, 48-72 h. Potency, µM (doses to about 96.7 µM), without a hit: at the top dose activity change, negative = cytotoxicity, most hits filed as inhibitors. 94,000 compounds, 4.3% hits. AID 1345082, 2018; note: nearly all actives have a fitted effect of over 55% in size
#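 Cells were seeded at 400 per well, treated with pin-transferred compound, and kept 48 or 72 hr at 37 °C before CellTiter-Glo addition and luminescence imaging of cellular ATP.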
# HEK293 tox – Cytotoxic Profiling in HEK 293 Cell Line of Diverse Libraries Using Quantitative High-Throughput Screening. HEK 293 viability, ATP luminescence (CellTiter-Glo), 48-72 h. Potency, µM (highest dose often 115 µM), for inactives: at the top dose activity change, negative = cytotoxicity, actives largely listed as inhibitors. 94,000 compounds, 6.6% hits. AID 1345083, 2018; note: nearly all actives have a fitted effect of over 60% in size
#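 Cells seeded first (HEK 293, 250 cells/well), then compound added by pintool. Incubation ran 48 or 72 hr at 37 degree Celsius. CellTiter-Glo was added and luminescence imaged after 10 min at room temperature.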
# * hit, by the source's call; i = inactive; ? = inconclusive; . = not tested or not shown; [ ] = dose if it differs, or a comment. A selection: hits, their analogues and other compounds. The true share with any hit is near 11%. Unless noted, calls come from the whole dose curve; as a rule, active = well fitted curve in the direction sought with a large enough effect; inconclusive = small, poorly fitted or top-dose-only effect, or another doubt; inactive = no such curve, though single readings can be large; an effect the other way counts as inactive or inconclusive. % is set by controls: 0 for no effect and ±100 for the full control effect; potency is the fitted concentration of half-maximal effect.
SMILES,Luciferase inh,NPR1 antag,NIH3T3 tox,HEK293 tox
CCO[C@H]1CN(c2cc(C)nc(-c3ccccc3O)n2)C[C@@H]1O,i,-0.9%,?,?
CC(C)OC(C)C(=O)N1CCc2onc(-c3ccc(C(F)(F)F)cc3)c2C1 (stereo not given),i,-28.3%,?,28.2µM*
CC1=C[C@@H](CN2CCC[C@H]2CO)[C@H](C(C)C)C[C@H]1Cc1nnc(-c2cncn2C)o1,i,0.8%[70.6 µM],100µM*,?
COCCN1C(=O)c2ccccc2C(C(=O)Nc2nc3ccccc3[nH]2)C12CCCCC2 (stereo not given),i,-15.3%,?,79.4µM*
Cc1ccc(C(=O)NC2CCCN(Cc3cccc(-c4ccc(C)c(Cl)c4)c3)C2)cc1 (stereo not given),.,.,0.3%,i
COCc1cc(=O)n(CC(=O)Nc2cccc(C(F)(F)F)c2)c(N2CCOCC2)n1,i,-15.0%,-19.9%,?
O=C1Nc2ccccc2CC12CCN2Cc1ccc(OC(F)(F)F)cc1 (stereo not given),i,-15.5%,?,44.7µM*
COc1ccccc1OC1CCN(Cc2cc3n(n2)CCNC3)CC1,i,1.8%,-5.8%,-7.6%
COc1ccc(-c2nnc3ccc(N(C)Cc4ccccc4)nn23)nc1,i,-6.5%[70.6 µM],?,?
COc1ccc(CC(=O)N2CCN(c3nccc(Nc4ccccc4Cl)n3)CC2)cc1,.,.,39.8µM*,?
COc1cccc(CC(=O)N2CCCC(c3nc(-c4ccccc4)no3)CCNC(=O)CC2)c1 (stereo not given),?,-11.2%,-30.3%,i
COc1c(C)cc(NC(=O)c2ccc(CN3CCC(O)CC3)cc2)cc1C,i,-1.7%,?,?
O=C(NCCCc1ccccc1)c1n[nH]c2c1CN(C(=O)c1ccc3c(c1)OCO3)CC2,.,.,35.5µM*,?
O=C(c1ccc(C(F)(F)F)cc1)N1CCC2(CC1)C(=NC1CCCC1)NC(=O)N2c1cccnc1,.,.,35.5µM*,i
COc1ccc(-c2nccc3c(=O)cc(N4CCN(C)CC4)oc23)cn1,i,-0.8%[70.6 µM],?,i
Cc1cc(C)cc(-c2ccc(CN3CCCC(NC(=O)Cc4ccccn4)C3)cc2)c1 (stereo not given),.,.,35.5µM*,?
CCc1ccccc1S(=O)(=O)N1CCCC(Cn2c(C3CC3)nc3cccnc32)C1 (stereo not given),i,-19.2%,?,39.8µM*
CC(=O)Nc1cccc(-c2cnc3n[nH]c(-c4ccc5c(c4)OCO5)c3n2)c1,?,-26.1%[70.6 µM],25.1µM*,22.4µM*
Cc1noc(-c2ccc3c(c2)OCO3)c1C(=O)N1CCC(Cc2ccccc2)CC1,i,-26.3%,?,?
Cc1ccc(-n2nc(C)c([C@H]3C=C[C@@H](OC(=O)N[C@H](C)c4ccccc4)C3)c2C)cc1Cl,i,-19.0%,?,?
Cn1ccc(C(=O)N2CCCC(CCc3ccccc3C(F)(F)F)C2)n1 (stereo not given),i,-17.1%,?,31.6µM*
CC(C)NC(=O)C[C@@H]1c2nc(NC(=O)c3ccc(C(C)(C)C)cc3)sc2C[C@@H]2[C@](C)(CO)[C@H](O)CC[C@]21C,?,4.7%,50.1µM*,39.8µM*
Cc1ccc(-c2noc([C@@H]3C[C@H](NC(=O)COc4ccccc4)CN3C)n2)cc1,?,-8.9%[70.6 µM],?,?
Cc1ccsc1-c1[nH]nc2ncc(-c3ccccc3F)nc12,i,-5.3%[70.6 µM],?,70.8µM*
CNC(=O)Nc1ccc(C2(C(=O)Nc3ccc4c(c3)CCC4)CCC2)cc1,i,-10.8%,?,?
SMILES,Luciferase inh,NPR1 antag,NIH3T3 tox,HEK293 tox
COCCCNC(=O)c1nc2nc(-c3ccccc3)c(Cl)cc2n1C,i,-5.7%[70.6 µM],?,?
Cc1ccc2c(c1)SCC(=O)N2CC(=O)N(C)Cc1ccoc1,i,6.6%,-15.0%,i
COCCNC(=O)c1c(C)noc1-c1cc(OC)c(OC)c(OC)c1,i,3.6%,-3.8%,-0.9%
CC(=O)N1CCC(c2nn(-c3ccc(F)cc3)c(=O)[nH]2)CC1,i,23.2%[70.6 µM],-20.5%[138 µM],-22.1%[172 µM]
COc1ccc(-c2cnc([C@@H]3COCCN3Cc3cn(C)c4ccccc34)[nH]2)cc1,i,?,63.1µM*,?
Oc1ccccc1CN1CCOC[C@H]1c1ncc(-c2ccc(F)cc2)[nH]1,i,-24.2%[70.6 µM],-28.9%[138 µM],?
Cc1ccc(-c2cn3c(n2)CO[C@@H](CNC(=O)CCC(=O)O)C3)cc1,?,-2.8%[70.6 µM],i,i
CCN1c2cc(C(=O)Nc3ccc(Cl)c(Cl)c3)ccc2C(=O)N2CCCCCC21 (stereo not given),i,-2.3%,44.7µM*,?
COc1ccc(S(=O)(=O)N[C@H]2C[C@@H](c3nc(Cc4ccccc4)no3)N(C)C2)cc1,i,-5.8%[70.6 µM],-22.1%[174 µM],?
COc1ccc(-c2cc(N3CCC(NC(=O)c4cccc(C#N)c4)C3)n[nH]2)cc1 (stereo not given),i,-10.5%,?,35.5µM*
COc1ccc(Nc2ccnc(N3CCCC(C(=O)N4CCCC(C)C4)C3)n2)cc1 (stereo not given),.,.,44.7µM*,?
O=C(c1cc2c(s1)CN(C1CCCC1)C2)N1CCCCCC1,i,0.2%,?,?
CO[C@H]1C(=O)N(C(C)C)[C@H]1C1CCN(S(=O)(=O)c2cccc3nsnc23)CC1,.,.,-27.4%,-28.3%
CC(C)(C)c1ccc(C(=O)Nc2nc3c(s2)C[C@@H]2[C@](C)(CO)[C@H](O)CC[C@@]2(C)[C@@H]3CC(=O)NC2CC2)cc1,44.7µM*,3.3%,44.7µM*,44.7µM*
COc1cccc(CN2Cc3nc(-c4cc(Cl)ccc4OC)ccc3OCC2=O)c1,i,-0.6%[70.6 µM],?,100µM*
COc1ccc(F)cc1-c1ccc(CN2CCC(N[S+](=O)([O-])c3ccc(C)cc3)C2)cc1 (stereo not given),.,.,28.2µM*,31.6µM*
Cc1ccc(SC2CCN(Cc3cc4n(n3)CCNC4)CC2)cc1,i,1.0%,14.1µM*,14.1µM*
c1cncc(-c2ccnc(NCCCN3CCCc4ccccc43)n2)c1,i,-18.1%,22.4µM*,?
O=C(NCC(=O)N1CCC(Cc2ccccc2)CC1)c1cccc(-c2ccsc2)c1,.,.,-24.8%,?
NC(=O)Cc1c[nH]c2ncc(-c3ccccc3F)cc12,i,-12.6%[70.6 µM],?,-27.8%[230 µM]
CC(C)CCN1CCC(O)(c2csc(CN3CCc4ccccc4C3)n2)CC1,i,5.3%[70.6 µM],100µM*,79.4µM*
O=C(NCc1ccco1)N1CCc2nc3cc(-c4ccccc4Cl)[nH]n3c(=O)c2C1,14.1µM*,-15.0%,?,?
